Screens as filed in PubChem BioAssay.
FMDV antiviral: High Throughput Screening for Foot and Mouth Disease Virus Antivirals | 410,000 compounds, 1.2% hits | AID 1159524, 2015 | Potency, µM (top dose mostly 57.9 µM), for inactives: at the top dose activity change, negative = inhibition, actives largely listed as inhibitors | FMDV antiviral cell-based qHTS; calls by dose curve; tested in HEK293T cells; further: read-out not given here; potency means the concentration at half of the fitted maximal effect; nearly all actives have a fitted effect of over 45% in size
VACV Venus inh: qHTS for Stage-Specific Inhibitors of Vaccinia Orthopoxvirus: Venus Reporter Primary qHTS; Vaccinia virus Venus reporter expression, fluorescence; Potency, µM (top dose mostly 36.5 µM), for the others: top-dose activity change, negative = inhibition, usual class: inhibitors; 330,000 compounds, 0.46% hits; AID 720580, 2013; calls by dose curve; tested in A549 cells; further: potency means the concentration at half of the fitted maximal effect; nearly all actives have a fitted effect of over 30% in size
VACV mCherry inh: qHTS for Stage-Specific Inhibitors of Vaccinia Orthopoxvirus: mCherry Reporter Primary qHTS; Vaccinia virus mCherry reporter infection, fluorescence; Potency, µM (highest dose often 36.5 µM), for inactives: at the top dose activity change, negative = inhibition, most hits filed as inhibitors; 310,000 compounds, 0.63% hits; calls by dose curve; tested in A549 cells; further: potency means the concentration at half of the fitted maximal effect; nearly all actives have a fitted effect of over 35% in size
Lassa entry inh: qHTS for Inhibitors of binding or entry into cells for Lassa Virus | Lassa virus pseudotype entry inhibition, cell reporter | Potency, µM (doses to about 37.9 µM), for inactives: top-dose activity change, negative = inhibition, most hits filed as inhibitors | 300,000 compounds, 1.2% hits | AID 540256, 2011; calls by dose curve; tested in HEK293 cells; further: potency means the concentration at half of the fitted maximal effect; nearly all actives have a fitted effect of over 50% in size
HCMV antiviral: qHTS Assay for inhibitors of the human cytomegalovirus (HCMV). HFF cells, HCMV-luciferase reporter, 72 h; hits give low values. activity change, negative = inhibition, % at 57.5 µM. 410,000 compounds, 4.5% hits. AID 1259415, 2018; in the data active means activity change below about -60%; inconclusive means no clear call, values can overlap the other calls; inactive means above about -39%
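Compounds were evaluated in HFFs infected with an HCMV luciferase reporter virus (MOI 1 PFU/cell). Luciferase in lysates collected 72 h post infection served as the replication measure.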
Marburg entry inh: qHTS for inhibitors of binding or entry into cells for Marburg Virus. Marburg virus pseudotyped entry inhibition, cell reporter. 300,000 compounds, 1.8% hits. AID 540276, 2011. Potency, µM (highest dose often 37.8 µM), without a hit: top-dose activity change, negative = inhibition, most hits filed as inhibitors; calls by dose curve; tested in HEK293 cells; further: potency means the concentration at half of the fitted maximal effect
* marks the source's active call; other numbers are inactive results; i = inactive; ? = inconclusive; · = not tested or not shown; [ ] = dose if it differs, or a comment. An excerpt weighted towards active compounds, which were near 6.5% of everything screened. On the % scale 0 is the no-effect control and ±100 the full control effect.

SMILES	FMDV antiviral	VACV Venus inh	VACV mCherry inh	Lassa entry inh	HCMV antiviral	Marburg entry inh
CCOC(=O)c1cc(S(=O)(=O)N2CCN(c3cc(C)ccc3C)CC2)[nH]n1	-1%	-8%	-11%	-5%[46.1 µM]	12	·
Cc1cc2nc(-c3ccc(SCC(=O)Nc4ccc(S(=O)(=O)NC5CC5)cc4)nc3)[nH]c2cc1C	-3%	-21%	-27%	?	85	4.5µM*
NC(N)=N/N=C/c1cc([N+](=O)[O-])ccc1O	-8%	-12%	-23%	21%	-38	?
CC1=Nc2cc(C(=O)O)ccc2Sc2ccc(C)cc21	0%	-12%	-14%	13%[46.1 µM]	-11	-3%[46.1 µM]
CCOc1ccc(C(=O)NCc2ccc3c(c2)CCN3C(=O)c2ccc(C)cc2)cc1OCC	-4%	-24%	-10%	-6%[46.1 µM]	-8	·
Cc1ccccc1OCC(=O)Nc1ccccc1OCc1cc(=O)n2ccccc2n1	13%	-14%	-10%	11%[46.1 µM]	40	·
CCOc1cccc(C=NNc2nc(=O)cc(C(=O)OC)s2)c1O	·	·	·	·	-27	·
COc1ccc(-n2c(-c3ccccc3)c[n+]3c2CCC3)cc1	?	-27%	-1%	?	-78*	?
COc1ccc(CC(=O)Nc2nnc3n2CCS3)cc1	-5%	0%	-3%	10%[46.1 µM]	2	·
COc1cccc(C(c2sc3nc(-c4ccco4)nn3c2O)N2CCN(c3ccccc3F)CC2)c1 (stereo unspecified)	10%	-14%	i	6%[46.1 µM]	56	·
Cc1ccc(NS(=O)(=O)c2cc([N+](=O)[O-])ccc2NNC(=S)Nc2cc(C)ccc2C)c(C)c1	?	-23%	-14%	14µM*	-103*	?
COc1ccccc1C(OC(=O)c1ccco1)C(=O)NC(C)(C)C (stereo unspecified)	-3%	·	·	17%	-82*	18%
CCN(CC)S(=O)(=O)c1ccc(C(=O)NCC2CCCCC2)cc1	-12%	-12%	-2%	7.1µM*	-3	0%[46.1 µM]
C[C@]12CC[C@@H]3c4ccc(O)c(O)c4CC[C@H]3[C@@H]1CC[C@@H]2O	-5%	-15%	-27%	·	-91*	·
O=C(NCCN1CCC(n2c(=O)[nH]c3ccccc32)CC1)c1ccccc1	-19%	-10%	-2%	·	-10	·
CCCCc1n[nH]c2c1C(=O)CC(C)(C)C2	-6%	-13%	·	13%	-85*	15%[46.1 µM]
O=C(Nc1ccc(Oc2ccccc2)cc1)c1ccc2sc([C@H]3C[C@H](O)[C@@H](CO)O3)nc2c1	16µM*	?	?	·	-100*	·
O=C(NC1CC(=O)N(c2cccc(F)c2)C1)C1CCCC1 (stereo unspecified)	-7%	-13%	-7%	3%[46.1 µM]	-9	·
Cc1ccccc1CN1C[C@@H]2C[C@@H](c3cn[nH]c3-c3ccc(F)cc3)N3CCC[C@@]23C1=O	15%	-15%	?	?	-71*	?
C=C[C@@]1(C)CC[C@H](O)[C@H]2C(=O)CCC[C@H]21	·	·	·	·	·	-28%[14.2 µM]
CCOC(=O)[C@]12Cc3cc(C)ccc3[C@H]1N(CCC(=O)OC)C(=O)c1ccccc12	14µM*	?	?	·	-110*	·
COc1ccccc1NC(=O)Cn1nc(-c2ccncc2)nc1SCC(=O)NC1CCCC1	-15%	-9%	i	-16%	-76*	?
COC(=O)[C@@H]1CC[C@H](C)[C@@H](c2ccc(C)cc2)N1C(=O)c1ccc(C=NO[C@@H](C)c2cn([C@H](CO)Cc3ccccc3)nn2)cc1	·	·	·	-7%[14.3 µM]	·	5%[14.2 µM]
OCc1ccccc1OCc1ccccc1	·	·	·	·	-9	·
O=C(CSc1nc(=O)n(CCN2CCOCC2)c2c1CCC2)Nc1ccc(OC(F)(F)F)cc1	?	-11%	?	-6%	-60*	-24%[46.1 µM]
COc1ccc(Br)cc1CNC(=O)c1cc(=O)[nH]c2ccc(S(=O)(=O)N3CCCCC3C)cc12 (stereo unspecified)	-17%	1%	i	-16%[46.1 µM]	?	·
CSc1nc2ccc(Br)cc2[nH]1	18%	-14%	-4%	-1%	-40	?
COc1ccc(/C=N/Nc2nnc(C)n2N)cc1OC	5%	?	?	?	-61*	?
